Laboratory results reported in PubChem BioAssay AID651820 (National Center for Advancing Translational Sciences (NCATS), 2012).
Screen size: about 340,000 compounds; about 12,000 (3.5%) were called active. Inconclusive results (about 18%) are left out. This is one part of a sample in which actives are shown more often than they occur. Unmarked numbers belong to inactive results. Calls follow the shape of the dose curve; as a rule, active = well fitted inhibition curve with a large enough effect; inconclusive = small, poorly fitted or top-dose-only effect, or another doubt; inactive = no such curve, though single readings can be large or run the other way.

Assay: qHTS Assay for Inhibitors of Hepatitis C Virus (HCV)
Details: Huh7.5.1 HCVcc-Cre infection, luciferase reporter, 44 h; series mostly up to 41.8 µM; activity change, negative = inhibition: at the top concentration
Summary of the method: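 Compounds are dispensed onto cells plated 4 h earlier at 1,000 per well, with HCVcc-Cre virus (about 0.5 moi) added next. Following 44 h of culture, luminescent signal is measured for 15 sec after 15 min with substrate at room temperature.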
% is scaled to controls: 0 for no effect and ±100 for the full control effect; potency is read from the fitted curve at half-maximal effect.

Structure (SMILES)	activity change, negative = inhibition	Potency
COc1ccc(-c2cc(C(F)(F)F)nc(S(C)(=O)=O)n2)cc1OC	–	10 µM (active)
Cc1cccc(Nc2nnc(SCC(=O)c3c(N)n(C4CC4)c(=O)[nH]c3=O)s2)c1C	-9.86%	–
O=C(N/N=C/c1cccnc1)c1cc2ccccc2cc1O	5.01%	–
Nc1ccc(Oc2ccc(Cl)cc2)cc1	–	7.94 µM (active)
CCOc1ccccc1Nc1nnc(SCC(=O)NCC2CCCO2)s1 (stereo not given)	-2.14%	–
C[C@@H]1NS(=O)(=O)c2cc(Cl)ccc2O[C@@H]1c1ccccc1	8.02%	–
COC(=O)C1=C(c2cc3ccccc3o2)C[C@@H]2CC[C@H]1N2C(=O)NC1CCCCC1	–	7.94 µM (active)
Cc1ccc(S(=O)(=O)N(C)c2ccc(OCC(=O)OCC(=O)N(CC#N)c3ccccc3)cc2)cc1	17.5%	–
COc1ccc2[nH]c3c(=O)n(Cc4ccco4)cnc3c2c1	-22.8%	–
CN(C)C(CNC(=O)c1cccc(S(=O)(=O)Nc2ccc(Br)cc2)c1)c1ccco1 (stereo not given)	10%	–
O=C(N/N=C/c1ccoc1)c1ccc(Cl)cc1Cl	-0.768%	–
O=C(/C=C/NNC(=O)c1cccc(Br)c1)c1ccccc1	–	10 µM (active)
COc1ccc([C@@H]2[C@@H]3C(=O)N(C(C)(C)C)C(=O)[C@@H]3[C@]3(Cc4ccccc4)C(=O)N(c4cccc(Br)c4)C(=O)N23)cc1	-3.64%	–
CS(=O)(=O)N(CC(O)Cn1c2ccccc2c2ccccc21)c1cccc2ccccc12 (stereo not given)	–	11.2 µM (active)
CCOC(=O)CSc1nc2ccc(C)cc2[nH]1	-5.08%	–
Cc1cc(C(=O)NC2CCCc3c2cnn3-c2cccc(C)c2C)c(C)o1 (stereo not given)	–	10 µM (active)
CCOC(=O)N1CCN(C(=O)c2cc3c(-c4ccc(Cl)cc4)nn(C)c3s2)CC1	-20%	–
CCOC(=O)c1c(NC(=O)CSc2nnc(C)c(=O)[nH]2)sc2c1CCC2	2.84%	–
O=C(NCc1ccncc1)C(=O)NCc1ccco1	15%	–
Cc1cccc(C(=O)NCc2nnc(SC(C)C(=O)Nc3nnc(C)s3)n2C)c1 (stereo not given)	-37%	–
COc1ccc(NC(=O)CN(C)C(=O)c2cc(-c3ccc(C)o3)nc3ccccc23)cc1	-21.8%	–
CCCCNc1nc2c(c(=O)n(C)c(=O)n2C)n1Cc1cccc(OC)c1	–	6.31 µM (active)
Cc1ccc(C(c2nnnn2C(C)(C)C)N2CCc3ccccc3C2)cc1 (stereo not given)	8.71%	–
O=C1C(=O)N(c2ccccc2)C(c2ccccc2)C1c1ccccc1 (stereo not given)	-16.7%	–
N#CC(Cc1cc2ccccc2n1S(=O)(=O)c1ccccc1)OCc1ccccc1 (stereo not given)	-4.57%	–

Structure (SMILES)	activity change, negative = inhibition	Potency
Cc1ccc(N(Cc2cc(=O)[nH]c3ccccc23)C(=O)CCl)cc1	–	11.2 µM (active)
CCOC(=O)C1=CN(Cc2ccc(Br)cc2)S(=O)(=O)N(C)C1C (stereo not given)	-2.23%	–
O=C(CSc1ncnc2sccc12)NC1CCS(=O)(=O)C1 (stereo not given)	12.8%	–
COc1c(C)cccc1C(=O)Nc1cc(Cl)ccc1N1CCOCC1	7.94%	–
CCCc1nc2ccccc2c(C(=O)OCC(=O)c2ccc3c(c2)NC(=O)CO3)c1CC	-18.7%	–
COC(=O)c1c(NC(=O)CCN2CCOCC2)sc2c1CCCC2	-13.5%	–
C[C@H](CO)N1C[C@H](C)[C@H](CN(C)CC2CC2)Oc2ccc(NC(=O)CCN3CCOCC3)cc2C1=O	-0.967%	–
Cc1ccc(S(=O)(=O)N2CC(O)C[C@H]2C(=O)OCC(=O)Nc2ccc(N3CCOCC3)cc2)cc1C (stereo not given in full)	-0.0858%	–
Cc1ccc(NC(=O)CCN2C(=O)c3ccccc3C2=O)cc1C	-7.16%	–
O=C(NCc1ccccc1)c1ccc(S(=O)(=O)Nc2cccc(C(F)(F)F)c2)cc1	-10.9%	–
COc1cccc(NC(=O)C(=O)c2cn(CC(=O)N3CCOCC3)c3ccccc23)c1	–	11.2 µM (active)
C=CCn1c(=N)n(CC(O)COc2ccc(OC)cc2)c2ccccc21 (stereo not given)	–	5.62 µM (active)
CC(C#N)OC(=O)c1cccnc1SCC(=O)Nc1ccc2c(c1)OCO2 (stereo not given)	-12.6%	–
CC(Nc1nc(N2CCCC2)nc2ccccc12)c1ccccc1 (stereo not given)	–	10 µM (active)
COC(=O)[C@]1(C)N[C@H](CN(C)C(=O)c2ccc(C(C)(C)C)cc2)[C@@H]2C(=O)N(C)C(=O)[C@@H]21	-14.2% [at 8.37 µM]	–
O=c1ccc(S(=O)(=O)N2CCCC2)cn1Cc1nc(-c2ccccc2)no1	-19.5%	–
O=C(OCCOCn1cc(Br)c(=O)[nH]c1=O)c1ccccc1	7.07%	–
CCCCOc1ccc(C(=O)NCC(=O)OCC(=O)c2c(N)n(C)c(=O)n(C)c2=O)cc1	8%	–
NC1=NC(c2ccc([N+](=O)[O-])cc2)N(c2ccc(F)cc2)C(N)=N1 (stereo not given)	10.2%	–
NC(=O)NC(=O)CSc1nc2cc([N+](=O)[O-])ccc2n1-c1cccc(C(F)(F)F)c1	–	10 µM (active)
Cc1ccc2nc(/C(C#N)=C\c3ccc(OC(=O)c4cccs4)cc3)[nH]c2c1	–	1.78 µM (active)
Cc1ccc(C)c(NC(=O)C(c2ccccc2)N2CCN(CC(=O)NC3CC3)CC2)c1 (stereo not given)	20.5%	–
Cc1ccc(NC(=O)C(C)OC(=O)C2CC3CCCC(C2)C3=O)cc1S(=O)(=O)N1CCOCC1 (stereo not given)	7.06%	–
Nc1cccnc1Sc1ccccc1	19.3%	–
CCCOc1ccc(C2=CSC3=NCCN23)cc1Cl	–	11.2 µM (active)

Structure (SMILES)	activity change, negative = inhibition	Potency
CN(CC(=O)NC(=O)Nc1ccccc1F)Cc1ccccc1	-23.3%	–
Cc1sc2c(c1C)c(=O)n(-c1ccccc1)c(=O)n2CC(=O)NCC1CCCO1 (stereo not given)	-3.51%	–
Cc1ccc(NC(=O)C(C)Sc2nnc(C3CC3)n2C2CC2)cc1S(=O)(=O)N1CCOCC1 (stereo not given)	2.86%	–
Nc1ccc2[nH]c(=S)sc2c1	12.9%	–
O=C(NCc1ccccc1Cl)C(=O)NCC1CCCN1S(=O)(=O)c1cccs1 (stereo not given)	4.35%	–
COC(=O)c1sc2ncccc2c1OCc1ccc(Cl)cc1Cl	-19.7%	–
COc1ccc(S(=O)(=O)Nc2ccc(S(=O)(=O)N3CCCCC3)cc2)cc1OC	-1.61%	–
Oc1cccc(/C=N/Nc2ccc(Cl)nn2)c1O	–	2.51 µM (active)
Cc1n[nH]c(=O)c2c(NC(=O)COC(=O)c3ncc(Cl)c(Cl)c3Cl)oc(C)c12	10.5%	–
O=C(c1ccc2c(c1)C(=O)N(Cc1ccncc1)C2=O)N1CCN(S(=O)(=O)c2ccc(OC(F)(F)F)cc2)CC1	5.97%	–
Cc1ccc(CN2CCC(n3nccc3NC(=O)CCCc3ccccc3)CC2)o1	0.657%	–
O=C(NNC(=O)c1ccc(-c2ccccc2)cc1)Nc1ccccc1	8.01%	–
C/C=C/c1ccc(OCCOc2ccc(C=O)cc2OC)c(OC)c1	0.431%	–
COC1=NC2=NCCN2C(OC)=N1	-0.005%	–
Cc1cc(NC(=O)CN2C(=O)NC(CC(C)C)C2=O)no1 (stereo not given)	18.5%	–
CS(=O)(=O)c1ccc(C(=O)OCC(=O)NNC(=O)COc2ccc(Cl)cc2)cc1	11.5%	–
O=C1c2ccccc2C(=O)c2c1cccc2N1CCN(C/C=C/c2ccccc2)CC1	–	11.2 µM (active)
COC(=O)[C@]1(CC(C)C)N[C@H](c2ccc(SC3CCCCC3)cc2)[C@@H]2C(=O)N(C)C(=O)[C@@H]21	3.15%	–
COc1ccc(CCNC(=O)COC(=O)c2ncc(Cl)c(Cl)c2Cl)cc1OC	5.04%	–
COc1ccc2c(c1)C(=O)Nc1cc(Cl)ccc1N2	-25.5%	–
COc1cc(OC)c(OC)cc1/C=N/Nc1ncnc2c1[nH]c1ccc(C)cc12	48.4%	–
O=C(Nc1cc(Cl)ccc1N1CCOCC1)c1ccc(N2CCCC2=O)cc1	–	35.5 µM (active)
CC1CCN(c2c(NCc3ccc(C(=O)NCc4ccccc4)cc3)c(=O)c2=O)CC1	-9.89%	–
COc1cc(/C=N/O)cc(Br)c1OS(=O)(=O)c1ccc(C)cc1	-28.6%	–
COC(=O)[C@]1(C)CCC[C@@]2(C)C3CC[C@]4(OC(C)=O)C[C@@]3(CCC21)CC4=NO (stereo not given in full)	0.298%	–

Structure (SMILES)	activity change, negative = inhibition	Potency
COC(=O)C1=C(c2ccc(F)cc2F)C[C@@H]2CC[C@H]1N2C(=O)NC1CC1	18.2%	–
O=C(Nc1cccc(Cl)c1)C1CCCN(c2cnccn2)C1 (stereo not given)	7%	–
COc1ccccc1OCC(O)CN1CCOCC1 (stereo not given)	27.6%	–
CCc1ccc(C(=O)N2CCN(S(=O)(=O)c3sc(C(=O)O)c(C)c3C(=O)O)CC2)cc1	-13.4%	–
CNS(=O)(=O)c1ccc(C(=O)NCC(=O)NCCc2ccc3c(c2)OCCO3)cc1	-10.8%	–
CN(C)C(=O)CCc1ccc2c3c([nH]c2c1)[C@]1(C)[C@@H](C(=O)N2CCOCC2)C[C@H](CC(=O)NCCc2ccccn2)C(=O)N1CC3	-17.8%	–
CCc1noc(C)c1C(=O)Nc1nc2ccc(OC)cc2s1	-17.2%	–
COc1ccc(Br)cc1CN(C)C(=O)C1CC(=O)N(C2CCCC2)C1 (stereo not given)	-3.77%	–
S=c1nc2ccccc2c2nc(-c3cccnc3)[nH]n12	-4.46%	–
CCOc1ccc(-c2nnc3ccc(SC)nn23)cc1	-21.9%	–
CCOc1cc(/C=N/O)cc(Br)c1OC	–	8.91 µM (active)
CC(C)(C)NCCCOc1ccc(Cl)cc1C(C)(C)C	–	5.01 µM (active)
CCN(CC)C(=O)CN(c1cccc([N+](=O)[O-])c1)S(=O)(=O)c1ccccc1	-6.32%	–
CC(=O)NC12CC3CC(C1)CC(C(=O)N1CCN(S(=O)(=O)c4cccs4)CC1)(C3)C2	-4.83%	–
O=C(COC(=O)c1ccc2c(c1)OCCO2)NCc1ccccc1Cl	-1.28%	–
O=C(Nc1ccc(N2CCN(C(=O)c3cccs3)CC2)cc1)c1cccnc1Cl	-12.3%	–
COc1ccc(-c2cc(C(=O)NCCCN3CCOCC3)no2)cc1	-3.36%	–
Oc1[nH]c2ccccc2c1N=Nc1c(F)c(F)c(F)c(F)c1F	28.3%	–
O=C(Cc1ccccc1)NC(=S)Nc1ccc(N2CCCCC2)cc1	-1.27%	–
COc1cccc(C(O)c2nc3ccccc3n2C)c1 (stereo not given)	11.2%	–
O=C(Nc1ccc(N2CCN(C(=O)C3CC3)CC2)cc1)c1cccs1	-3.63%	–
Cc1cccn2c(=O)c3cc(C(=O)NCC4CCCO4)c(=N)n(Cc4ccc(F)cc4)c3nc12 (stereo not given)	–	5.62 µM (active)
c1coc(CNc2ncnc3ccccc23)c1	–	3.55 µM (active)
Cn1c(/C(C#N)=C2/CCCCCN2)nc2ccccc21	-26.8%	–
COc1cccc(Nc2nc(N)c([N+](=O)[O-])c(NCc3ccco3)n2)c1	–	10 µM (active)
